Experimental data from ChEMBL document CHEMBL1157539, “Thousands of chemical starting points for antimalarial lead identification” (Nature, 2010).
In all, about 13,000 compounds were measured (“IFI”: median about 4, highest 2% from about 17 on). Shown is part of a subset that was picked to be rich in the highest values.

Assay: GSK_TCMDC: Inhibition Frequency Index (IFI). The number of non-kinase HTS assays where a compound showed > 50 % inhibition, expressed as a percentage of the number of such assays in which the compound was tested
Type: functional

Compound | IFI [%]
COc1cc2c(cc1CCNCCCCNCCc1cc3c(cc1OC)CCCC3)CCCC2 | 15.8
Cc1cc(C)c(CON2C(=N)N=C(N)NC2(C)C)cc1C | 3.57
CCCCN(CCCC)CCCCNc1c2ccc(Cl)cc2nc2ccc(OC)cc12 | 6.87
Cc1ccc(NC(=O)c2ccc(Cl)c(Cl)c2)cc1-c1ccc(C(=O)Nc2ccncc2)cc1 | 8.82
O=c1c(Br)ccccc1Br | 11.6
O=C(NC1CCC(N2CCC(c3ccccc3C(F)(F)F)CC2)CC1)c1cc2ccccc2[nH]1 (stereo unspecified) | 10.4
CC(C)N1CCN(C(CN2CCN(CCCOc3ccc(-c4ccccc4)cc3)CC2)c2ccc(F)cc2)CC1 (stereo unspecified) | 20.3
Cc1cc(=O)[nH]c(-n2nc(C)cc2NC(=O)C2(c3ccc(Cl)cc3)CCCC2)n1 | 19.2
O=C(Nc1ccc([N+](=O)[O-])cc1Cl)c1cc(Br)cc(Cc2ccccc2)c1O | 16.2
Cc1cccc2nc(-c3cccc(-c4ccc(NC(=O)Nc5ccc(Cl)c(Cl)c5)cc4)c3)[nH]c12 | 7.07
CC(C)C(C(=O)Nc1ccc2c(c1)OCO2)c1ccc(Cl)cc1 (stereo unspecified) | 9.18
CC(C)(C)c1ccc2[nH]c(-c3ccc(/C=C/C(=O)NCc4cccc(C(F)(F)F)c4)cc3)nc2c1 | 2.9
Cc1cc(NCCC(=O)Nc2ccccc2)nc(NCCOc2ccccc2)n1 | 4.88
OC(CNc1ccnc(Nc2cccc(Cl)c2)n1)c1ccc(C(F)(F)F)cc1 (stereo unspecified) | 11
N=C(/N=C(/NCCCCCCN/C(=N/C(=N)NCc1ccc(Cl)c(Cl)c1)N1CCCCC1)N1CCCCC1)NCc1ccc(Cl)c(Cl)c1 | 18.8
CC1CN(c2nc(NCCc3ccc(O)cc3)nc(NCc3ccccc3-c3ccc(C(F)(F)F)cc3)n2)CC(C)N1 (stereo unspecified) | 17.2
O=C(Nc1cccc(C(F)(F)F)c1)Nc1ccc(Cl)c(Cl)c1 | 16.1
Cc1ccc(CNC(=O)[C@H](CC(C)C)Nc2cc(C)nc(NCC3CCCCC3)n2)cc1 | 19.1
COc1cc2nccc(Nc3ccc(OCc4ccc(NC(C)=O)cc4)cc3)c2cc1OC | 5.84
CC1(C)NC(N)=NC(=N)N1OCCCSc1ccccc1 | 2.26
O=C(Nc1cc(F)cc(F)c1)N[C@H]1CCN(CCCCCNC(=O)C2CC2c2ccc(Cl)c(Cl)c2)C1 (stereo partly specified) | 13.6
O=S(=O)(Nc1cccc(CCN2CCC(N3CCCCC3)CC2)c1)c1cccc2ccccc12 | 8.06
Cc1cc(NCCc2ccccc2)nc(NC(=N)Nc2ccc(Cl)cc2)n1 | 3.82
CCCCCc1ccc(NC(=O)Nc2ccc(Cn3ncc(N4CCCNCC4)c(Cl)c3=O)cc2)cc1 | 9.09
CCCCCCC1(C)N=C(N)N=C(N)C1c1ccc(Cl)c(Cl)c1 (stereo unspecified) | 2.78
CCCc1cc(OCCCOc2ccccc2)ccc1OCCCON1C(=N)N=C(N)NC1(C)C | 21.1
